An excerpt weighted towards active compounds, which were near 7.4% of everything screened.
ELG1 genotox: inducers of genotoxicity in HEK293T ELG1-luciferase cells; HEK293T ELG1-luciferase reporter, luminescence, 16 h; Potency, µM (highest dose often 46 µM), usual class: activators; actives 1.3% (n = 330,000); further: nearly all actives have a fitted effect of over 60% in size
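Cells (2,000/well) expressing the ELG1-luciferase fusion are dosed by pin tool and kept 16 hr at 37 °C, 5% CO2. Signal comes from ONE-Glo luciferase reagent after 30 min at room temperature.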
NPC1 prom act: activators of NPC1 promoter. Huh7 NPC1 promoter luciferase reporter, 24 h. Potency, µM (top dose mostly 9.22 µM), usual class: activators. actives 2.4% (n = 320,000); further: nearly all actives have a fitted effect of over 60% in size
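Compounds in DMSO were transferred onto Huh7 NPC1-luciferase reporter cells pre-incubated 2 h; after 24 h at 37 °C, Amplite reagent was dispensed and luminescence recorded 10 min later.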
SMN2 splice up: SMN2 splice variant enhancement; actives 2.8% (n = 210,000); HEK293 SMN2-luciferase splicing reporter, luminescence, 30-36 h; Potency, µM (highest dose often 46.1 µM), hits mostly activators; AID 1458; further: nearly all actives have a fitted effect of over 55% in size
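HEK293 cells carry an SMN2 […]–luciferase reporter in which exon 7 inclusion puts luciferase in frame. Cells were plated 10-12 h before compound addition, then incubated 30-36 h at 37C. ONE-Glo luminescence was read; sodium butyrate at 4.5 mM final served as control.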
FLuc counter: firefly luciferase modulation, counter-screen for miR-21 project; P08659; purified FLuc, Km substrates, luminescence inhibition; Potency, µM (titrated, usually from 57.5 µM), most hits filed as inhibitors; actives 6.9% (n = 360,000); AID 588342; further: nearly all actives have a fitted effect of over 55% in size
Target sequence (P08659 whole entry, looked up): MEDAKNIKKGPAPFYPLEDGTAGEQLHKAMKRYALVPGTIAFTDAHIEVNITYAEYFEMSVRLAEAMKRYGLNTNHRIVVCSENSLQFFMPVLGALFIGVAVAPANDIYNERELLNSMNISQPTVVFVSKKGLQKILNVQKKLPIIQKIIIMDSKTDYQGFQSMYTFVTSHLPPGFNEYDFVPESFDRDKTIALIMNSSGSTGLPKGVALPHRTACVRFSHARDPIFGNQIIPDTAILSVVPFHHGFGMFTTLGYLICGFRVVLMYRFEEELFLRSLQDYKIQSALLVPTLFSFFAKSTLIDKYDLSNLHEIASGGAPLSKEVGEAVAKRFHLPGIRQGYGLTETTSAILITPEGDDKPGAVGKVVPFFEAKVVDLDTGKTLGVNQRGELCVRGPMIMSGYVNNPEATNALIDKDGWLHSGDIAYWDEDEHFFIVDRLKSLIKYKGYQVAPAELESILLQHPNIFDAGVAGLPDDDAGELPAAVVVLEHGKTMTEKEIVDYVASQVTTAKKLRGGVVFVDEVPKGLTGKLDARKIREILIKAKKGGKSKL
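Purified P. pyralis luciferase, 10 nM final, with Km-level 10 uM D-luciferin and 10 uM ATP in 50 mM Tris acetate pH 7.5, 10 mM Mg acetate, 0.01% Tween-20, 0.05% BSA; 6-point qHTS titration about 60 µM downward; luminescence read.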
Rab9 promoter act: activators of Rab9 promoter; Huh7 Rab9 promoter-luciferase reporter, luminescence, 24 h; Potency, µM (doses to about 9.22 µM), hits mostly activators; actives 2.8% (n = 320,000); AID 485297; further: nearly all actives have a fitted effect of over 60% in size
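Luminescence from Amplite-detected luciferase (10 minutes, ambient) reports Rab9 promoter activation. Before that, stable Rab9-luciferase Huh7 cells (1500/well, reduced-serum OP-MEM I plus 10% FBS) were exposed to compound for 24 hours at 37C.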
Hits are given with their value; n = inactive; u = inconclusive; x = no result shown; [ ] = remark or other dose. The call rests on the fitted dose curve; in most records, active means well fitted curve in the direction sought with a large enough effect; inconclusive means small, poorly fitted or top-dose-only effect, or another doubt; inactive means no such curve, though single readings can be large; an effect the other way counts as inactive or inconclusive.

SMILES | ELG1 genotox | NPC1 prom act | SMN2 splice up | FLuc counter | Rab9 promoter act
CCN(CC)c1ccc(NC(=O)c2cccnc2)c(C)c1 | n | n | n | n | n
c1ccc2c(c1)oc1c(NCCN3CCOCC3)ncnc12 | n | n | n | n | n
CCC(=O)Nc1ccccc1-c1nc2ccccc2n(CC(=O)c2ccc(C)c(C)c2)c1=O | x | x | x | n | x
COc1ccc2cnn(-c3ccc(C)cc3)c(=O)c2c1OC | 14.6µM | u | n | 23.9µM | u
COc1ccc(CCN2C(=O)CC(NNC(=O)c3ccccc3Br)C2=O)cc1OC (centres undefined) | n | n | n | n | n
O=C1c2ccccc2C(=O)N1c1ccc(-c2nc3ccccc3o2)cc1 | n | u | x | u | 4.5µM
O=C(Nc1ccc2c(c1)OCO2)c1cc(-c2cccnc2)nc2ccccc12 | n | n | n | u | n
COc1ccc(CCN2CC(C(=O)Nc3nccs3)CC2=O)cc1OC (centres undefined) | n | x | x | x | x
O=C(/C=C/c1ccccc1)NC(=S)NNC(=O)Cc1cccs1 | n | n | 13µM | n | n
Cc1ccc(-n2nc(C)c3c2OC(N)=C(C#N)C3c2ccco2)cc1 (centres undefined) | n | n | n | 1.69µM | n
Nc1ccnc2c1ncn2[C@@H]1O[C@H](CO)[C@@H](O)[C@H]1O | x | x | n | x | x
CC(C)c1ccc(/C=N/N2CCCCC2)cc1 | u | n | u | 1.51µM | 3.16µM
CC(=O)Nc1ccc(Nc2nc(-c3sc(NC(C)=O)nc3C)cs2)cc1 | n | n | x | u | n
CC/C=C\C[C@H](O)/C=C/C=C\C/C=C\C/C=C\CCCC(=O)O | x | x | n | x | x
COC(=O)c1sc(NC(=S)NC(=O)c2cccc(Br)c2)nc1C | n | n | x | 13µM | n
CCc1ccc(C(=O)NNC(=O)CCc2nc3ccccc3c(=O)[nH]2)cc1 | n | n | x | n | n
Cc1cc(C(=O)COC(=O)c2ccc(O)cc2)c(C)n1-c1ccccc1F | u | u | n | 2.4µM | u
CC1(C)COC(c2coc3ccccc3c2=O)OC1 | u | n | u | 17µM | n
O=C(N/N=C/c1ccsc1)c1cc(-c2cccs2)nc2ccccc12 | n | n | u | 9.53µM | n
CCC(C)NC(=O)COCc1cc(-c2ccc3c(c2)OCO3)on1 (centres undefined) | n | n | x | u | n
O=C(CSc1cn(CCNC(=O)c2c(F)cccc2F)c2ccccc12)Nc1ccc2c(c1)OCCO2 | x | x | n | u | x
COc1ccc(/C=C2\SC(=S)N(N3CCOCC3)C2=O)c(OC)c1 | n | n | x | u | n
O=C1C2C3C=CC(C4CC34)C2C(=O)N1/N=C/c1ccc(-c2ccc(F)cc2[N+](=O)[O-])o1 (centres undefined) | n | n | n | 13µM | n
CCOc1ccccc1OCC(=O)Nc1cccc(S(=O)(=O)N2CCCCCC2)c1 | n | n | x | n | n
O=c1[nH]c2ccccc2nc1-c1ccc(Cl)cc1 | u | u | x | u | 2.8µM
SMILES | ELG1 genotox | NPC1 prom act | SMN2 splice up | FLuc counter | Rab9 promoter act
COc1ccc(C)cc1NS(=O)(=O)c1c(C(=O)N2CCCCCC2)c(C)n(C)c1C | x | x | x | n | x
Cc1ccc2nc(-c3ccc(NC(=S)NC(=O)C(C)C)cc3)sc2c1 | 9.2µM | 0.4µM | x | 3.8µM | 1.8µM
Cc1c(C(=O)NCc2ccc(F)cc2)sc2nc(-c3ccccc3)cn12 | x | x | x | n | x
CC(C)COc1ccc(C(=O)Nc2cc3nn(-c4ccccc4)nc3cc2Cl)cc1 | x | x | n | n | x
Cc1nc(-c2ccccn2)nc(N2CCOCC2)c1Cl | n | n | x | n | n
CC#CC(=O)N1CCCC(Cc2cccc(OC)c2)(C(=O)OCC)C1 (centres undefined) | n | u | x | 24µM | u
Cc1ccccc1NC(=O)/C=C/c1cccs1 | u | u | 13µM | u | 4.5µM
Cc1cc(C(=O)N/N=C/c2cccc(Cl)c2Cl)no1 | 21µM | u | n | 11µM | u
CCOC(=O)c1c(NC(=O)c2cc(=O)c3c(C)cc(C)cc3o2)sc2c1CCC2 | x | x | n | n | x
Cn1c(/C=C/c2ccc(Br)cc2)nc2ccccc2c1=O | u | 3.5µM | x | u | u
CNS(=O)(=O)c1cn(CC(=O)Nc2cccc(OC)c2)cc1S(=O)(=O)NC | x | x | x | n | x
Cc1ccnc(NC(=O)c2ccc(Cl)c(S(=O)(=O)N3CCCCC3)c2)c1 | n | n | x | x | n
COc1ccccc1N1CCN(C(CNC(=O)C(=O)NCCCN(C)C)c2cccnc2)CC1 (centres undefined) | x | x | x | n | x
CCOC(=O)c1ccc(NC(=O)c2cc(F)c(F)cc2Cl)cc1 | n | n | n | u | n
CC(C)(C)NS(=O)(=O)c1cccc(S(=O)(=O)c2cccc(S(=O)(=O)NC(C)(C)C)c2)c1 | u | 2.5µM | 14µM | 5.4µM | 1.6µM
CSc1ccc(N=Nc2c(C)[nH]n(C)c2=O)cc1 | u | n | x | 19µM | n
COc1cc(Cl)c(C)cc1NC(=O)CCn1c(=O)c2cccn2c2cccnc21 | x | x | x | n | x
O=C(O)c1cc([N+](=O)[O-])ccc1N1CCCCC1 | n | n | n | n | n
COc1ccc(C(=O)c2cn(Cc3ccccc3F)c3ccc(F)cc3c2=O)cc1 | x | x | n | n | x
O=C(N/N=C/c1ccc(F)cc1)c1sccc1OCc1ccc(F)cc1 | n | n | n | 9.5µM | n
Nc1nc(-c2cccc([N+](=O)[O-])c2)cc(-c2cc(-c3cccc([N+](=O)[O-])c3)nc(N)n2)n1 | x | x | n[9.22 µM] | x | x
Cc1cccc(C)c1OCCCn1c(CCNC(=O)C2CCCCC2)nc2ccccc21 | x | x | n | n | x
COc1cc2c(cc1OC)C(C)N(C(C)=O)CC2 (centres undefined) | u | n | 0.63µM | n | n
O=C1S/C(=C/c2ccc(N3CCOCC3)o2)C(=O)N1Cc1ccc(F)cc1 | n | n | n | u | n
COc1ccc(-c2nc3ccccc3c(=O)n2N)cc1 | n | n | n | n | n
SMILES | ELG1 genotox | NPC1 prom act | SMN2 splice up | FLuc counter | Rab9 promoter act
O=C(CNc1ccc2ccccc2c1)N/N=C/c1ccc(C(=O)O)cc1 | n | n | n | 27µM | n
CCOc1ccc(C(=O)Nc2nc(C)c(C(=O)OC)s2)cc1 | 21µM | u | x | 0.76µM | u
O=S(=O)(c1ccccc1Cl)N1CCC(O)(c2ccc3c(c2)OCO3)CC1 | n | n | n | n | n
c1cc(CSc2nnc(-c3ccc4c(c3)OCO4)o2)ccn1 | n | 2.51µM | n | u | 2.51µM
CCOC(=O)c1c(/N=C/N(C)C)sc(/C=N/Nc2ccccc2)c1-c1ccccc1Cl | n | n | x | 12µM | n
CCc1cccc(NC(=O)Cn2c(C(=O)OC)cc3occc32)c1 | x | x | n | n | x
COC(=O)Cc1c(C)nc2nc(-c3ccc(C)cc3)[nH]n2c1=O | u | n | n | 8.5µM | n
CN(C)/C=C(\C#N)C(=O)N/N=C/c1ccccc1 | n | n | u | u | 2.2µM
Cc1ccc(-c2nnc(Nc3ccccc3)o2)cc1 | 0.15µM | u | 0.4µM | 0.15µM | 0.13µM
COc1ccc(Nc2ncnc3c2cnn3-c2ccccc2)cc1OC | n | n | n | n | n
CCCCCCn1cnc2c(oc3nc4c(cc32)CCCC4)c1=O | n | u | 11µM | u | 3.2µM
